From PubChem BioAssay AID1159580 (chemical genetic matrix, 2015)
Where “and” joins values, the source holds several entries; their conditions need not be identical. Identical values can stand only once. Out of some 5,500 compounds screened, about 2,000 (36%) were called active. Another 18% or so got no clear call; they are omitted. Cut-off read from the data, not from the text of the source: active = normalized growth mostly below about 0.91 (no sharp cut-off); inconclusive = no clear call, values can overlap the other calls; inactive = mostly above about 0.92. This is one part of the list.

Experiment: chemical genetic growth profiling, strain panel (AID 1159580);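 note: tested at 20 µM; growth read once vehicle control cultures reached saturation at 30 °C; 1 = growth at the plate median or of vehicle wells; lower values mean less growth of the strain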
Settings: S. cerevisiae deletion strains, growth OD

Measured: normalized growth

COc1cc(O)c2c(c1)C(=O)c1cc(C)cc(O)c1C2=O
inactive: locus YAL013W, strain DEP1, active compounds read low 0.991 | locus YAL021C, strain ccr4, active compounds read low 0.987 | locus YAL026C, strain drs2, active compounds read low 0.997 | locus YAL030W, strain snc1, active compounds read low 0.98 | locus YBL061C, strain skt5, active compounds read low 0.994 | locus YBR009C, strain hhf1, active compounds read low 1 | locus YBR021W, strain FUR4, active compounds read low 1.04 | locus YBR023C, strain chs3, active compounds read low 0.988 | locus YBR171W, strain sec66, active compounds read low 0.995 | locus YBR229C, strain ROT2, active compounds read low 1.01 | locus YBR231C, strain swc5, active compounds read low 0.993 | locus YBR279W, strain paf1, active compounds read low 0.998 | locus YCL011C, strain gbp2, active compounds read low 1 | locus YCL016C, strain dcc1, active compounds read low 0.98 | locus YCL029C, strain bik1, active compounds read low 1 | locus YCL061C, strain MRC1, active compounds read low 0.977 | locus YCL069W, strain vba3, active compounds read low 0.995 | locus YCR088W, strain abp1, active compounds read low 0.993 | locus YDL005C, strain med2, active compounds read low 0.971 | locus YDL035C, strain GPR1, active compounds read low 0.997 | locus YDL040C, strain nat1, active compounds read low 0.99 | locus YDL074C, strain BRE1, active compounds read low 0.974 | locus YDL101C, strain DUN1, active compounds read low 1 | locus YDL134C, strain PPH21, active compounds read low 1 | locus YDL185W, strain tfp1, active compounds read low 1 | locus YDL192W, strain arf1, active compounds read low 1.01 | locus YDR001C, strain nth1, active compounds read low 0.998 | locus YDR069C, strain doa4, active compounds read low 0.981 | locus YDR101C, strain arx1, active compounds read low 0.986 | locus YDR150W, strain NUM1, active compounds read low 1.02 | locus YDR159W, strain sac3, active compounds read low 0.965 | locus YDR162C, strain NBP2, active compounds read low 0.982 | locus YDR195W, strain ref2 1.01 | locus YDR297W, strain sur2, active compounds read low 0.977 | locus YDR318W, strain mcm21, active compounds read low 0.971 | locus YDR334W, strain swr1, active compounds read low 1 | locus YDR335W, strain msn5, active compounds read low 0.99 | locus YDR388W, active compounds read low 1 | locus YDR392W, strain spt3, active compounds read low 0.95 | locus YDR502C, strain sam2, active compounds read low 0.989 | locus YEL003W, strain gim4, active compounds read low 0.997 | locus YEL037C, strain rad23, active compounds read low 1.01 | locus YEL061C, strain CIN8 (second series), active compounds read low 0.995 | locus YER015W, strain faa2, active compounds read low 0.999 | locus YER016W, strain bim1, active compounds read low 0.976 | locus YER110C, active compounds read low 1.01 | locus YER111C, strain swi4, active compounds read low 0.987 | locus YER155C, strain BEM2 (second series), active compounds read low 0.973 | locus YER155C, strain BEM2, active compounds read low 1.01 | locus YER167W, strain BCK2, active compounds read low 0.994 | locus YFR010W, strain ubp6, active compounds read low 1.02 | locus YGL078C, strain dbp3, active compounds read low 1.01 | locus YGL086W, strain mad1, active compounds read low 1 | locus YGL167C, strain pmr1, active compounds read low 0.977 | locus YGL173C, strain kem1, active compounds read low 0.993 | locus YGL227W, strain vid30, active compounds read low 1 | locus YGL240W, strain doc1, active compounds read low 0.98 | locus YGL248W, strain PDE1, active compounds read low 1.01 | locus YGL253W, strain hxk2, active compounds read low 1.01 | locus YGR078C, strain PAC10, active compounds read low 0.989 | locus YGR135W, strain pre9, active compounds read low 0.992 | locus YGR229C, strain SMI1, active compounds read low 0.968 | locus YGR252W, strain gcn5, active compounds read low 1.06 | locus YHR013C, strain ard1, active compounds read low 0.997 | locus YHR027C, strain rpn1, active compounds read low 0.999 | locus YHR030C, strain SLT2, active compounds read low 1.01 and 1 | locus YHR079C, strain IRE1 (second series), active compounds read low 0.981 | locus YHR079C, strain IRE1, active compounds read low 1.04 | locus YHR094C, strain hxt1, active compounds read low 1 | locus YHR129C, strain ARP1, active compounds read low 0.998 | locus YHR142W, strain chs7, active compounds read low 1.04 | locus YHR200W, strain rpn10, active compounds read low 1 | locus YIL066C, strain RNR3, active compounds read low 1.01 | locus YIL073C, strain SPO22, active compounds read low 0.991 | locus YIL125W, strain kgd1, active compounds read low 0.994 | locus YIR030C, strain dcg1, active compounds read low 0.993 | locus YJL092W, strain hpr5, active compounds read low 0.997 | locus YJL095W, strain BCK1 (second series), active compounds read low 0.972 | locus YJL095W, strain BCK1, active compounds read low 0.883 and 0.965 | locus YJL115W, strain asf1, active compounds read low 1 | locus YJL129C, strain trk1, active compounds read low 0.981 | locus YJL134W, strain LCB3, active compounds read low 1.01 | locus YJL154C, strain vps35, active compounds read low 0.991 | locus YJL164C, strain tpk1, active compounds read low 0.995 | locus YJL166W, strain qcr8, active compounds read low 0.989 | locus YJL168C, strain set2, active compounds read low 1 | locus YJL187C, strain SWE1 (second series), active compounds read low 1 | locus YJL187C, strain SWE1, active compounds read low 0.985 | locus YJR043C, strain POL32, active compounds read low 1 | locus YJR066W, strain TOR1, active compounds read low 0.987
active: locus YDR137W, strain rgp1, active compounds read low 0.76
